The record followed here is PubChem BioAssay AID1729 (National Center for Advancing Translational Sciences (NCATS), 2009).

Results filed as inconclusive are left out. Entries that show only a call come without a potency. Calls of active or inactive are those of the source. The call rests on the fitted dose curve; in most records, active means well fitted curve in the direction sought with a large enough effect; inconclusive means small, poorly fitted or top-dose-only effect, or effect the other way, or another doubt; inactive means no such curve, though single readings can be large or run the other way.

Sequence of Epidermal growth factor receptor (Homo sapiens) (P00533 whole entry T790M, looked up): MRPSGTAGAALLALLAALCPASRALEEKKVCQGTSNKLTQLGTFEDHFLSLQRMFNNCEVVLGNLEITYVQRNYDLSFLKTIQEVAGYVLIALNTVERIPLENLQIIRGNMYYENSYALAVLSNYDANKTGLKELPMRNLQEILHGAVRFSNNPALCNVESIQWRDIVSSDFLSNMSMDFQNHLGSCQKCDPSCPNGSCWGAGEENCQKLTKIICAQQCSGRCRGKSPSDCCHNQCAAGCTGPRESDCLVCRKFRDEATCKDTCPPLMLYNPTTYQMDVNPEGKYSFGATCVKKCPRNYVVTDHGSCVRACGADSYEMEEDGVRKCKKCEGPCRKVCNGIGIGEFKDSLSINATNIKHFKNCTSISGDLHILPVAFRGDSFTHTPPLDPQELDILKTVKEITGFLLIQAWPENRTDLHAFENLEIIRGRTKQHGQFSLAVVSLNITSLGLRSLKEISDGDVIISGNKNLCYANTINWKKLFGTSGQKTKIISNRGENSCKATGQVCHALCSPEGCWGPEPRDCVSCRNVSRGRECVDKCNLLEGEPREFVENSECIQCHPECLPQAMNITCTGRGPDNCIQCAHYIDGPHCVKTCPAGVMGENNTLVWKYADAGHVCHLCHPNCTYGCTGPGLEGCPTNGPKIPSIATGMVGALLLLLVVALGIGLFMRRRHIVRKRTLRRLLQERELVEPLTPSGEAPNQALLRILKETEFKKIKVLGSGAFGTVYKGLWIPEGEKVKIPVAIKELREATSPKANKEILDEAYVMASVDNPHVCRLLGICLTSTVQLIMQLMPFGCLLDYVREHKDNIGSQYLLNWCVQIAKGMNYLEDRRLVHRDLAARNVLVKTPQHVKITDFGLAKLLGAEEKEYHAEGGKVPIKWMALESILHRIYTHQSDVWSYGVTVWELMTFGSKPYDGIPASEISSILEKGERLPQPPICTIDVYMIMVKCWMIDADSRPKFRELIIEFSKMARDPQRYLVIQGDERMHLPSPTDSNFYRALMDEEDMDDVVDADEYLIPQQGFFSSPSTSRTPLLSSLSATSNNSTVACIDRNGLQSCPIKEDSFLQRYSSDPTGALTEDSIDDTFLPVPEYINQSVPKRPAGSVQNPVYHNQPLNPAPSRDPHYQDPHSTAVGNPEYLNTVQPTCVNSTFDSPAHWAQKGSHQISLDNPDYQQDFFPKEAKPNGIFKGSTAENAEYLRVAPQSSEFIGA

The assay has as its target Epidermal growth factor receptor (Homo sapiens) (UniProt P00533). Briefly: Assay for Inhibitors of the ERK Signaling Pathway using a Homogeneous Screening Assay: EGFR T790M Kinase Inhibition. The note with it: EGFR T790M kinase biochemical inhibition assay; series mostly up to 21.9 µM. The text has this:
qHTS Assay for Inhibitors of the ERK Signaling Pathway using a Homogeneous Screening Assay
NIH Chemical Genomics Center [NCGC]
NIH Molecular Libraries Screening Centers Network [MLSCN]
Assay Submitter (PI): Dr. Wei Zheng, NCGC/NIH
The Ras/extracellular-signal-regulated kinase (ERK) mitogen activated protein (MAP) kinase signaling pathway (ERK1/2 cascade) plays is a key role in transmitting signals from the cell surface to the nucleus (Nishida and Gotoh 1993; Chang and Karin, 2001). The cascade is initiated by the small G-protein Ras, which recruits Raf […], where activation occurs. Alternatively, this pathway can be activated by elevating intracellular cAMP.
Activation of the ERK pathway is essential in increased cell division and cell survival. Sustained and constitutive activation of the ERK pathway, however, has been linked to uncontrolled cell proliferation, increased cell survival, and tumor progression. Thus, the ERK has been as an attractive target for cancer chemotherapy in the past few years (Sebolt-Leopold and Herrera, 2004). Given its physiological and pathological importance, assessment of ERK phosphorylation has been broadly performed in both basic research and drug discovery. Most assays for the measurement of ERK phosphorylation use the antibody-based detection methods, such as western blot and ELISA. These assays require multiple reagent additions with cell wash steps and are not suitable for high-throughput screening.
The current cell-based ERK phosphorylation assay was performed using AlphaScreen platform. AlphaScreen is a two bead-based proximity-dependent chemical energy transfer luminescent assay platform. The assay reagents (ERK SureFire(TM) kit) were supplied from TGR BioSciences (Australia). In the presence of specific antibodies, phosphorylated ERK will bring "donor" and "acceptor" beads to a proximity range (<200 nm), and subsequently lead a chemical luminescent reaction upon exciting donor beads with 680 nm laser. To validate pathway hits from the cell-based assay, enzyme assays consisting of EGFR tyrosine kinase, Raf and MEK were used as a means of deciphering the enzymes of target for the prioritized group of compounds derived from the HEK-293 cell based assay. The compounds were tested against significant members of the ERK signaling pathway EGFR and EGFR mutants (EGFR L858R, EGFR T790M, and EGFR L858R T790M). In order to establish the specificity of the prioritized compounds for EGFR and EGFR mutants, the compounds were also assayed against other important ERK signaling pathway enzymes, c-RAF and MEK-1.
NCGC Assay Protocol Summary:
The HTRF kinase assay (components supplied as kit by Cisbio) was chosen for the EGFR and EGFR mutant enzyme assays that applied the time resolved fluorescence resonance energy transfer (TR-FRET) principle. A peptide substrate is labeled with a biotin that can bind to XL665 labeled streptavidin and the anti-phosphoresidue antibody is labeled with Eu+. Upon phosphorylation of the substrate, the antibody binds to phosphorylated substrate that enables TR-FRET detection in homogenous assay format.
An HTRF Kinease TK assay kit (Cisbio, Bedford, MA) was used to develop the EGFR and EGFR mutant assays (Harbert et al., 2008. Harbert C, Marshall J, Soh S, Steger K. Development of a HTRF Kinase Assay for Determination of Syk Activity. Current Chemical Genomics. 1: 20-26. 2008). EGFR and EGFR mutants were obtained from Invitrogen. The assay buffer was composed of 50 mM HEPES (pH 7.0), 5 mM MgCl2, 5mM DTT, 0.1 % NaN3, 0.1 % BSA and 0.1 mM orthovanadate.
The HTRF assays were preformed according to the HTRF Kinease TK kit. Optimization for each enzyme was preformed in 384 well format (data not included). All reagents were dispensed into 1536 well plates.
(1) Enzyme, […] EGFR at 3 nM final
(2) Compound, 22 nl, Library Compounds in 0.128 to 10 mM titration series or control
(3) Reagent, 1.5 ul 10 uM ATP and 0.25 uM substrate final
(4) Incubation for 30 min, Ambient conditions
[…]
Regarding `Cn1c(=O)[nH]c2nnc(-c3ccc(Cl)c(Cl)c3)nc2c1=O`, the Potency result was “inactive”.

Regarding `Cc1ccc2nc(=O)c(NNc3ccccc3)cnc2c1`, the Potency was 355 nM (active).

Consider `Fc1ccc(Nc2ncnc3sc4c(c23)CCC4)cc1F`, for which the Potency entry is “inactive”.

On to `CCn1c(=O)c2[nH]c(-c3ccccc3)nc2n(CC)c1=O`, for which the Potency entry is “inactive”.

With `COc1ccc(C(=O)c2ccc(Cl)c([N+](=O)[O-])c2)cc1`, the Potency entry was “inactive”.

For `Cc1ccc(NNc2c(C)nc3ccccc3nc2=O)cc1`, the Potency result was “inactive”.

As for `N#C/C(=C(/N)Sc1ccc(N)cc1)c1ccccc1C(F)(F)F`, the Potency result was “inactive”.

For `Cn1nc(-c2ccc(Cl)cc2)nc2c(=O)n(C)c(=O)nc1-2`, the Potency entry is “inactive”.

As to `O=C(Nc1nc(-c2ccccc2)cs1)c1ccc(N2CCOCC2)c([N+](=O)[O-])c1`, the Potency entry was “inactive”.

Consider `CS(=O)(=O)CCNCc1nc(-c2ccc3ncnc(Nc4ccc(OCc5cccc(F)c5)c(Cl)c4)c3c2)cs1`, for which the Potency result was “inactive”.

On to `Cc1nc2ccccc2nc(=O)c1NNc1ccccc1`, for which the Potency is 316 nM (active).

Take `CCN(CC)CCC(=O)Nc1cccc2c1C(=O)c1ccccc1C2=O`: the Potency result is “inactive”.
